Source: PubChem BioAssay
Activity calls are given as the source filed them.

Assays:
[1] = tested on: Human papillomavirus type 1a protein E7 (residues 44-93); assay: small molecules binding HPV E7 44-93 – biochemical, small-molecule microarray, residues 44-93, 635 nm fluorescence, primary screen (AID 1108); conditions: fluorescence 635 nm, higher = more signal;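 also: E7 fragment applied at 1 µg/mL in TBST for 1 h at 4 C; score combines spot fluorescence with its signal to noise ratio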
[2] = hepatitis C replication reporter changes, two-sided – Huh7 cells, luciferase reporter, HCV replication inhibitor project, primary screen (AID 1109); conditions: Huh7 HCV replicon luciferase reporter, 48 h; higher = more signal;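 also: huh7 hepatoma cells harbouring a luciferase neomycin HCV replicon reporter; luciferase luminescence as measure of HCV replicon replication; test concentration not given here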
[3] = target: Left-right determination factor 2 (Homo sapiens) (UniProt O00292); assay: small molecules binding LEFTY2 protein – biochemical, small-molecule microarray, 635 nm fluorescence scan, primary screen (AID 1110); conditions: higher = more signal
Left-right determination factor 2 (Homo sapiens), sequence (O00292 whole entry, looked up): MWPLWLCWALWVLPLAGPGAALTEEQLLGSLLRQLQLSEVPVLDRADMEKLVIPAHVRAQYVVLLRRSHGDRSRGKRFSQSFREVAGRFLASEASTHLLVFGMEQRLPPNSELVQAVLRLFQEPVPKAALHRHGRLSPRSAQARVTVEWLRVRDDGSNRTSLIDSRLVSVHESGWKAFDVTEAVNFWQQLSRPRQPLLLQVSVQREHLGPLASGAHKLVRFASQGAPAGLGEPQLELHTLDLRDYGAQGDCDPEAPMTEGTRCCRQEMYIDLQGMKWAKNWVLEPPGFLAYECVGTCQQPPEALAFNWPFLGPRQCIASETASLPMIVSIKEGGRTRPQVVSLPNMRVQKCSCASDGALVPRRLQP

[4] = target: Calmodulin-1 (Homo sapiens) (UniProt P0DP23); assay: small molecules binding calmodulin-1 with EGTA – biochemical, small-molecule microarray, Cy5-labelled CALM1, profiling panel (AID 1111); conditions: Cy5-CALM1 binding fluorescence, higher = more signal;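 also: labelled calmodulin applied in Tris saline Tween buffer holding calcium plus EGTA and DTT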
[5] = target: Calmodulin-1 (Homo sapiens) (UniProt P0DP23); assay: small molecules binding Ca-loaded calmodulin-1 – biochemical, small-molecule microarray, Cy5-labelled CALM1, plus calcium, artefact control for SMM control-protein annotation, profiling panel (AID 1112); conditions: Cy5-CALM1 binding fluorescence, higher = more signal;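 also: score merges spot fluorescence with signal to noise from triplicate slides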
[6] = probe aWnt5a binding to arrayed compounds – biochemical, biotinylated probe, 635/667 nm fluorescence, primary screen (AID 1113); conditions: small-molecule microarray, higher = more signal;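 also: score merges 667 nm fluorescence intensity with signal-to-noise per printed feature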
[7] = probe aShh binding to arrayed compounds – biochemical, biotinylated probe, 635/667 nm fluorescence, primary screen (AID 1114); conditions: small-molecule microarray, higher = more signal;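 also: probe is biotin-labelled aShh protein from a stem cell growth factor screen; measures binding of labelled protein to compounds printed on the slide; score merges feature fluorescence at 667 nm with signal-to-noise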
[8] = probe aNog binding to arrayed compounds – biochemical, biotinylated probe, 635/667 nm fluorescence, primary screen (AID 1115); conditions: small-molecule microarray, higher = more signal;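 also: probe is biotinylated aNog protein used at 0.15 µg/mL for 1 h at 4 C; z-score combines 667 nm fluorescence of each spot with its signal to noise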
[9] = target: Torsin-1A-interacting protein 1 (Homo sapiens) (UniProt Q5JTV8); assay: compound microarray binding of lysate hLAP1 – cell lysate, small-molecule microarray, COS7 lysate, 635/667 nm fluorescence, primary screen (AID 1116); conditions: 635 nm fluorescence, higher = more signal
Torsin-1A-interacting protein 1 (Homo sapiens), sequence (Q5JTV8 whole entry, looked up): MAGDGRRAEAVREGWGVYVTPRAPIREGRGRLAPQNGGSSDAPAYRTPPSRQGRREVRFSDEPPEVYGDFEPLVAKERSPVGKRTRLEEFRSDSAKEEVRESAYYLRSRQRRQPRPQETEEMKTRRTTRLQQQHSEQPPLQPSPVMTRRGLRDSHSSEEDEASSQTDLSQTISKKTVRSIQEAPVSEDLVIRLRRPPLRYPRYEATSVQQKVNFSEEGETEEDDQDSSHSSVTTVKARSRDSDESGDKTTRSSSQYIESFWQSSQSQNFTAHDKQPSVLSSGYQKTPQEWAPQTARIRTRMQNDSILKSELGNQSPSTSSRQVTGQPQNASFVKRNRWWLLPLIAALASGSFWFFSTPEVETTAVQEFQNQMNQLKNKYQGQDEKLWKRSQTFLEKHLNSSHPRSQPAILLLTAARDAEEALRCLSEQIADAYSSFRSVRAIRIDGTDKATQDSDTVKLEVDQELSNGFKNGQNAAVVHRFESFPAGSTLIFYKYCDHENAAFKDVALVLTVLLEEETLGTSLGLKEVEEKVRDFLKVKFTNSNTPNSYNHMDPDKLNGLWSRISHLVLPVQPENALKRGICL

[10] = target: Alpha-bungarotoxin (Bungarus multicinctus) (UniProt P60615); assay: compounds binding labelled alpha-BTX control protein – biochemical, small-molecule microarray, Alexa647 label, 635/667 nm fluorescence, artefact control for SMM control protein annotation, profiling panel (AID 1117); conditions: alpha-BTX-A647 binding fluorescence, higher = more signal
Alpha-bungarotoxin (Bungarus multicinctus), sequence (P60615 whole entry, looked up): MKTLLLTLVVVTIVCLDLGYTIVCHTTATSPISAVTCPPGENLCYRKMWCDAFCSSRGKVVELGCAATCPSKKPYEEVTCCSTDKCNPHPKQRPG

Albumin (Bos taurus) = Albumin (Bos taurus) (UniProt P02769); assay: compounds binding labelled BSA control protein – biochemical, small-molecule microarray, Alexa647 label, 635/667 nm fluorescence, artefact control for SMM control protein annotation, profiling panel (AID 1118); conditions: BSA-A647 binding, fluorescence 635 nm, higher = more signal;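 also: score merges 667 nm emission intensity and signal-to-noise per printed compound spot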
Albumin (Bos taurus), sequence (P02769 whole entry, looked up): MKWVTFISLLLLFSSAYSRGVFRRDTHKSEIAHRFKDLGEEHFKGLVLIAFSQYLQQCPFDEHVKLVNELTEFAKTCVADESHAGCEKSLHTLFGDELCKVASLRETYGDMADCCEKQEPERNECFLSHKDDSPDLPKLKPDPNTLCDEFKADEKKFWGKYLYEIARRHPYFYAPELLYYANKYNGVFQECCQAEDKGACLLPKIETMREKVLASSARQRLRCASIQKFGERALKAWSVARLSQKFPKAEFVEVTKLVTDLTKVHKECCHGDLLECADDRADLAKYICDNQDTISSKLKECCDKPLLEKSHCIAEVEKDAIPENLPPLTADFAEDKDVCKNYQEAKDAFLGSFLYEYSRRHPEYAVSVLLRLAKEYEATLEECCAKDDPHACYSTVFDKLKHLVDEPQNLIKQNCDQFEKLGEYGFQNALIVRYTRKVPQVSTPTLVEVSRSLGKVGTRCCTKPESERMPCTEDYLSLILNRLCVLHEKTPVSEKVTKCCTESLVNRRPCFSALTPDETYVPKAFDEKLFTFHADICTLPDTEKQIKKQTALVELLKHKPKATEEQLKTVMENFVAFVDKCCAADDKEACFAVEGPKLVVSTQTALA

[11] = probe aXIP binding to arrayed compounds – biochemical, NeuroSMM set, 635/667 nm fluorescence, primary screen (AID 1119); conditions: small-molecule microarray, higher = more signal, called active from +8 up or from −8 down;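 also: probe is the protein aXip251-270 applied at 1 µg/mL to compound-printed slides; binding of probe to printed compounds measured as 667 nm fluorescence plus signal to noise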
[12] = probe aNOTCH3 binding on compound microarray – biochemical, small-molecule microarray, 635/667 nm fluorescence, primary screen (AID 1120); conditions: higher = more signal;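 also: probe is a biotin-tagged antibody raised against NOTCH3 rather than NOTCH3 protein; score merges spot fluorescence near 667 nm with spot signal to noise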
[13] = probe aNOTCH2 binding on compound microarray – biochemical, small-molecule microarray, 635/667 nm fluorescence, primary screen (AID 1121); conditions: higher = more signal;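 also: score merges feature fluorescence read at 667 nm with its signal to noise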
[14] = target: Carbonic anhydrase 2 (Homo sapiens) (UniProt P00918); assay: compounds binding carbonic anhydrase 2 – biochemical, small-molecule microarray, Alexa647-labelled CAII, profiling panel (AID 1122); conditions: CAII-A647 binding fluorescence, higher = more signal
[15] = COS7 lysate on small-molecule microarray, probe aHis, 635 nm (AID 1123); conditions: COS7 cell lysate, fluorescence, higher = more signal;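 also: z-score combines 667nm fluorescence intensity with signal-to-noise per printed compound spot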
[16] = probe aLAP1 signal on lysate-treated microarray – cell lysate, small-molecule microarray, COS7 lysate, primary screen (AID 1124); conditions: probe aLAP1, fluorescence, higher = more signal;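 also: lysate comes from COS7 cells expressing LAP1 and is applied at 0.3 µg/mL; score merges spot fluorescence near 667 nm with signal-to-noise over triplicate slides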
Sam68 (KHDRBS1) = assay: compounds binding KHDRBS1 protein – biochemical, small-molecule microarray, 635 nm fluorescence, primary screen (AID 1125); conditions: higher = more signal;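 also: score merges 667 nm channel intensity with signal to noise over triplicate slides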
[17] = tested on: Chordin-like protein 2 (CHRDL2); assay: compounds binding chordin-like 2 – biochemical, small-molecule microarray, 635 nm fluorescence, primary screen (AID 1126); conditions: fluorescence 635 nm, higher = more signal;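 also: printed compound slides probed with Chrdl2 protein at 4 µg/mL for 1 h at 4 C; score merges 667 nm emission intensity with signal to noise over three replicate slides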
[18] = target: Concanavalin-A (Canavalia ensiformis) (UniProt P02866); assay: compounds binding concanavalin A lectin – biochemical, small-molecule microarray, Alexa647 label, 635 nm, artefact control for SMM control protein annotation, primary screen (AID 1127); conditions: ConA-A647 binding fluorescence, higher = more signal;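 also: z combines 667 nm emission intensity with signal-to-noise across three replicate slides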
Concanavalin-A (Canavalia ensiformis), sequence (P02866 whole entry, looked up): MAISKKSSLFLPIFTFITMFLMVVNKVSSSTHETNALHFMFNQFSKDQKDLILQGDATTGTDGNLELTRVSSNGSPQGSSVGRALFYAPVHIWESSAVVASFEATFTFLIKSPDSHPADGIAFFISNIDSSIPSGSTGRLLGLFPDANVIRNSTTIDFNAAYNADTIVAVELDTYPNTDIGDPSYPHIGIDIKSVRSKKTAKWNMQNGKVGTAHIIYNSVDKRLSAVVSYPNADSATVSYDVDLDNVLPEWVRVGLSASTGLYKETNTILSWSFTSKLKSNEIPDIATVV

SMILES | composite z-score [1] | z-score [2] | composite z-score [3] | composite z-score [4] | composite z-score [5] | composite z-score [6] | composite z-score [7] | composite z-score [8] | composite z-score [9] | composite z-score [10] | composite z-score (Albumin (Bos taurus)) | composite Z-score [11] | composite z-score [12] | composite z-score [13] | composite z-score [14] | composite z-score [15] | composite z-score [16] | composite z-score (Sam68 (KHDRBS1)) | composite z-score [17] | composite z-score [18]
CC[C@@H](c1ccccc1)n1c(=O)n2n(c1=O)[C@H]1[C@H](O)[C@@H]3O[C@@H]3C(=O)[C@H]1CC2 | 0.225 | -4.01 | 0.497 | -0.202 | -0.246 | -0.101 | -0.0474 | -0.209 | -0.113 | 0.414 | 0.208 | 0.214 (inactive) | -0.0745 | -0.135 | -0.245 | -0.372 | -0.262 | 0.0274 | 0.673 | 0.576
CO[C@H]1COC(=O)[C@H](C)NC(=O)CC=C[C@@H](C)[C@H](OC)COC(=O)[C@@H](OCc2ccccc2)C=C[C@@H]1C | -0.112 | -0.339 | 0.591 | -0.306 | -1.32 | -0.233 | -0.279 | 0.0021 | 0.129 | -0.233 | -0.744 | -0.0157 (inactive) | -0.068 | -0.0657 | -0.722 | -0.724 | -0.198 | -0.206 | 1.06 | -0.909
CCC1=NOC(CCC2CC(OC(=O)NCc3cccc4c3OCO4)CC3(CCCC(COC(=O)NCCc4ccccc4OC)O3)O2)C1 (stereo not given) | 1.21 | -1.35 | 0.0276 | 1.21 | 0.712 | -0.139 | -0.0793 | 0.249 | 0.528 | 0.473 | 0.946 | 0.632 (inactive) | 0.134 | -0.122 | 0.45 | 1.24 | 0.19 | 1.31 | -0.14 | 0.722
CON=CC[C@@H]1C=C[C@H](OC(C)=O)[C@@H](COC(C)=O)O1 | -0.0635 | 0.569 | 0.533 | -0.536 | -0.688 | 0.0004 | 0.351 | -0.0281 | 0.292 | 0.479 | -0.714 | 1.33 (inactive) | 0.287 | 0.0007 | 0.397 | 0.043 | 0.18 | -0.0499 | 0.679 | -0.32
CO[C@H]1COC(=O)[C@H](C)NC(=O)[C@@H](C)COC(=O)[C@H]2CCCN2C(=O)CC=C[C@H]1C | 0.13 | -0.328 | 0.663 | -0.538 | -1.38 | -0.144 | -0.24 | -0.28 | 0.109 | -0.0339 | -0.74 | -0.533 (inactive) | -0.178 | -0.148 | -0.273 | -0.414 | -0.0354 | 0.476 | 1.17 | -0.229
CC(C)=CCCC(C)=CCON=C1C[C@@H](O)[C@@H](O)[C@@H]2[C@@H]3C(=O)N(c4ccc(F)cc4F)C(=O)[C@@H]3CC[C@@H]12 | 0.15 | -1.08 | 0.821 | -0.343 | 0.0144 | -0.169 | -0.0553 | -0.374 | 1 | 0.703 | 0.572 | 0.262 (inactive) | 0.0459 | -0.14 | 0.29 | -0.217 | 0.233 | 0.51 | 1.38 | 0.339
O=C1C[C@@H](O)[C@@H](O)[C@@H]2[C@@H]3C(=O)N(Cc4ccc5c(c4)OCO5)C(=O)[C@@H]3CC[C@H]12 | 0.508 | -0.194 | 0.632 | -0.0373 | -0.646 | -0.208 | 0.0121 | -0.0502 | 0.346 | -0.109 | 0.272 | 0.0723 (inactive) | -0.16 | -0.186 | -0.126 | -0.254 | -0.225 | 0.416 | 0.356 | 0.717
COC(=O)CC=C[C@@H](C)[C@@H](C=NO[C@H](C)c1cn([C@H](CO)Cc2ccccc2)nn1)OC | 0.319 | -1.3 | 1.1 | -1.03 | -1.24 | -0.0179 | -0.138 | -0.191 | 0.427 | 0.608 | 0.113 | 0.215 (inactive) | 0.118 | -0.118 | -0.16 | 0.188 | 0.456 | 0.804 | 0.944 | 0.254
O=C1C=C[C@@H](O)[C@@H]2[C@@H]3C(=O)N(C[C@@H]4CCCO4)C(=O)[C@@H]3CC[C@@H]12 | 0.0168 | -0.848 | 0.449 | -0.202 | -0.78 | -0.124 | 0.111 | -0.176 | 0.206 | 0.33 | 0.0654 | 0.681 (inactive) | -0.125 | -0.112 | -0.121 | -0.17 | 0.421 | 0.258 | 0.458 | 0.332
CC(C)[C@@H](OCc1ccccc1)[C@H](C)C=NOC[C@@H](O)COCc1ccco1 | -0.549 | -2.38 | -1.05 | -1.71 | -1.81 | -0.204 | -0.37 | -0.577 | -1.05 | -0.0069 | -0.113 | -0.0572 (inactive) | -0.819 | -0.244 | -0.512 | 0.0121 | 0.0218 | -0.185 | -1.48 | -1.15
C=C(C)C(=O)OCC1CN2[C@@H](CC[C@@H](C)[C@@H]2c2ccc(Br)cc2)C(=O)O1 (stereo not given in full) | 0.0141 | 0.159 | 0.501 | -0.15 | -0.566 | -0.199 | -0.229 | 0.184 | 0.522 | 0.499 | 0.188 | -0.168 (inactive) | 0.0539 | -0.11 | -0.062 | 0.0971 | -0.126 | 0.671 | 0.691 | 0.59
CC(=O)OC[C@H]1OC(ON=CC[C@@H]2C=C[C@H](OC(C)=O)[C@@H](COC(C)=O)O2)[C@H](OC(C)=O)[C@@H](OC(C)=O)[C@@H]1OC(C)=O (stereo not given in full) | 0.781 | -0.3 | 0.624 | -0.0804 | -0.819 | -0.0957 | -0.154 | -0.144 | -0.0191 | -0.461 | 0.0478 | 0.359 (inactive) | 0.144 | -0.14 | -0.451 | -0.011 | 0.31 | 1.14 | -0.794 | 0.215
